Among the data in PubChem BioAssay (EPA / NIEHS) are outcome and AC50 values, retold here.

The AC50 is the midpoint of the concentration-response curve, whichever way the signal moves.

Assay [1] addresses Transcription factor E2F1 (Homo sapiens) (UniProt Q01094). Kind of assay: ATG_E2F_CIS: Attagene CIS-FACTORIAL HepG2 Assay for human E2F Transcription Factor 1 (AID 2282935). Particulars: HepG2 Attagene cis-reporter, E2F reporter RNA transcripts; actives raise or lower the signal. In outline: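 In this cis-factorial format, endogenous factor activity drives transfected reporters in HepG2; transcripts collected at 24 h are quantified by fluorescence after RT-PCR and capillary separation.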

Assay [2] in a line: ATG_E_Box_CIS: Attagene CIS-FACTORIAL HepG2 Assay for human Enhancer Box (E-box) (AID 2282936). Particulars: HepG2 E-box cis-reporter transcription, actives raise or lower the signal. In outline: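 Measured 24 h post-dosing in HepG2 cells transfected with multiple cis-regulated reporter units, signal being reporter mRNA induction detected by fluorescent RT-PCR with capillary electrophoresis; gain or loss fitted against DMSO.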

The nature of assay [3]: ATG_M_61_CIS: Attagene CIS-FACTORIAL HepG2 Assay for M61 Transcription Factor (Internal Marker) (AID 2282937). To be noted: HepG2 Attagene CIS-FACTORIAL M61 internal marker reporter; actives raise or lower the signal. In short, it runs like this:
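Using transiently transfected HepG2 liver cells, reporter transcript levels were assessed 24 h post-dosing by RT-PCR and capillary electrophoresis. Changes in either direction were fitted relative to DMSO controls.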

Assay [4] in a line: ATG_EGR_CIS: Attagene CIS-FACTORIAL HepG2 Assay for human Early Growth Response 1 (EGR1) (AID 2282938). Particulars: HepG2 Attagene CIS-FACTORIAL EGR reporter mRNA; actives raise or lower the signal. In outline: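 Fluorescent capillary-electrophoresis signal of reporter cDNA fragments serves as read-out. HepG2 cells bear transiently transfected cis-promoter reporter units and are exposed 24 h; gain- or loss-of-signal is fitted against DMSO.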

A short description of assay [5]: ATG_M_19_CIS: Attagene CIS-FACTORIAL HepG2 Assay for M19 Transcription Factor (Internal Marker) (AID 2282939). To be noted: HepG2 Attagene CIS-FACTORIAL M19 internal marker reporter; actives raise or lower the signal. In short, it runs like this:
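HepG2 cells transiently transfected with cis-regulated multiplexed reporter units, dosed 24 h. Reporter mRNA quantified by RT-PCR and capillary electrophoresis; internal background marker fitted bidirectionally versus DMSO.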

A short description of assay [6]: ATG_ERE_CIS: Attagene CIS-FACTORIAL HepG2 Assay for Estrogen Response Element (ERE) (AID 2282940). Particulars: HepG2 ERE cis-reporter, Attagene RNA transcript; actives raise or lower the signal. In outline: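 HepG2 cells transiently transfected with multiplexed cis-element reporter units, measuring endogenous transcription factor activity; ERE reporter mRNA quantified after 24 h exposure by RT-PCR, fluorescent labelling, HpaI digestion and capillary electrophoresis. Bidirectional change versus DMSO.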

Assay [7] is described as follows: ATG_Ets_CIS: Attagene CIS-FACTORIAL HepG2 Assay for human Erythroblast Transformation Specific (ETS) (AID 2282941). Particulars: HepG2 ETS cis-reporter transcription, actives raise or lower the signal. In outline: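 Endogenous transcription factor activity read as reporter mRNA via RT-PCR and capillary electrophoresis, with gain or loss fitted bidirectionally against DMSO. Human HepG2 liver cells, transiently transfected CIS reporter constructs, 24 h exposure.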

Assay [8] addresses Hepatocyte nuclear factor 3-beta (Homo sapiens) (UniProt Q9Y261). Kind of assay: ATG_FoxA2_CIS: Attagene CIS-FACTORIAL HepG2 Assay for human Forkhead box A2 (FOXA2) (AID 2282942). To be noted: HepG2 cis-reporter transcription factor activity, 24 h; actives raise or lower the signal. In outline: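 Fluorescence signal of reporter cDNA fragments, separated by capillary electrophoresis, reflects endogenous transcription factor activity in transfected HepG2 after 24 h. Both increases and decreases fitted against DMSO.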

Assay [9] in a line: ATG_FoxO_CIS: Attagene CIS-FACTORIAL HepG2 Assay for human Forkhead box O (FoxO) (AID 2282943). To be noted: HepG2 Attagene cis-reporter, FoxO element, mRNA; actives raise or lower the signal. In short, it runs like this:
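Values reflect reporter mRNA induction or loss in HepG2 cells 24 h post-dosing, fitted bidirectionally with DMSO as negative control and baseline. Detection used RT-PCR and fluorescence capillary electrophoresis.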

Assay [10] can be described thus: ATG_GATA_CIS: Attagene CIS-FACTORIAL HepG2 Assay for human GATA Binding Protein (AID 2282944). Particulars: HepG2 GATA cis-element reporter, Attagene multiplex mRNA; actives raise or lower the signal. In short, it runs like this: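 HepG2 cells transiently transfected with multiplexed cis-element reporter units measure endogenous GATA activity; after 24 h compound exposure, reporter mRNA quantified by RT-PCR and capillary electrophoresis. Changes fitted in both directions vs DMSO.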

Some compounds were tested as several samples or in several runs, with calls that do not always agree. The source made the active and inactive calls. The calls were made as follows: active = hit-call score of the fitted dose curve at least 0.9, where 1 is the maximum; inactive = score below 0.9.

Hepatocyte nuclear factor 3-beta (Homo sapiens), sequence (Q9Y261 whole entry, looked up, the tested form may be a part): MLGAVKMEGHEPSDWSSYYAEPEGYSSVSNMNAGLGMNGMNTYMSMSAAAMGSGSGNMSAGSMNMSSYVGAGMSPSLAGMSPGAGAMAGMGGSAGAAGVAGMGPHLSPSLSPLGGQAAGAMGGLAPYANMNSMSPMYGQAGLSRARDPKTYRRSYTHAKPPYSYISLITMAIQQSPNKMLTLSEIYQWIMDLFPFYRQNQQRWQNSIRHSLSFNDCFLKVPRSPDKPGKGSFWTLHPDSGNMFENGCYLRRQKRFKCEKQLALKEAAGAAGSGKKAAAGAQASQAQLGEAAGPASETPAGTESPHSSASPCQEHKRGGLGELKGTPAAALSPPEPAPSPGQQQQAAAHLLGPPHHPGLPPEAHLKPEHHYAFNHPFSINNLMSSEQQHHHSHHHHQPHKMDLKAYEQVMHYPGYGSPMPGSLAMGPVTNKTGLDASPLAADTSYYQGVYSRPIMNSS
Transcription factor E2F1 (Homo sapiens), sequence (Q01094 whole entry, looked up): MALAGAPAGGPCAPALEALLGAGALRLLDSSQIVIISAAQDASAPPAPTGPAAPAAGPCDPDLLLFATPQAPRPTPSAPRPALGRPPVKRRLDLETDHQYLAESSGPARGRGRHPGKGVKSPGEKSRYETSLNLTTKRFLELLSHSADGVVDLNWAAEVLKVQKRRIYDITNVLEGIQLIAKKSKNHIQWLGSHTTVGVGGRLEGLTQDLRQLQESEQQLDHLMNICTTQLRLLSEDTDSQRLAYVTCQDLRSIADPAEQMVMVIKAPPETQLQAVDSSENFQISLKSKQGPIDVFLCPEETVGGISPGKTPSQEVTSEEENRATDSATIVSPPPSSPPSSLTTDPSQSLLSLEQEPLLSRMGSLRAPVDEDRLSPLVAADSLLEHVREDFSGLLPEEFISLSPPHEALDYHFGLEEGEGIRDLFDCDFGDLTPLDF

Turning to `C=C(C)C(=O)OCC(F)(F)C(F)(F)C(F)(F)C(F)(F)C(F)(F)C(F)(F)C(F)(F)F`, the outcome in assay [1], in assay [2], in [3], in assay [4], in [5] and in assay [7] was inactive. The call in assay [8], in assay [9] and in assay [10] was inactive. Besides, the AC50 in [6] was 16.2 µM (active).
`O=C(OCCOCCOCCOC(=O)c1ccccc1)c1ccccc1`: the call in assay [1], in assay [2], in [3], in [4], in [5] and in assay [7] was inactive. For the same compound, the result in [8], in [9] and in [10] was inactive. Also, the half-maximal activity concentration (AC50) in assay [6] was 0.62 µM (active).
Take `CCCCCCOC(=O)c1ccccc1`: the result in assay [1], in [2], in [3], in assay [4], in [5] and in [6] was inactive. In addition, the compound was classed as inactive in assay [7], in assay [8], in assay [9] and in [10].
With `Oc1ccc(Nc2ccccc2)cc1`, the compound was classed as inactive in assay [1], in assay [3], in [4], in [5], in [7] and in [8]. The result in assay [9] and in assay [10] was inactive. The AC50 was 100 µM (active) in assay [2] and 8.42 µM (active) in assay [6].
As to `C=CC(F)(F)C(F)(F)C(F)(F)C(F)(F)C(F)(F)C(F)(F)C(F)(F)C(F)(F)C=C`, the call in [1], in assay [2], in assay [3], in assay [4], in assay [5] and in assay [7] was inactive. For the same compound, the compound was classed as inactive in assay [8], in [9] and in [10]. Besides, in assay [6], the half-maximal activity concentration (AC50) is 4.46 µM (active).
`O[Si](c1ccccc1)(c1ccccc1)c1ccccc1`: the call in [1], in assay [3], in assay [4], in assay [5], in assay [7] and in [8] was inactive. For the same compound, the outcome in assay [9] and in [10] was inactive. For the same compound, the AC50 in [2] was 15.8 µM (active); in [6] it was 12.8 µM (active).
For the compound `CCC(=O)OCCc1ccccc1`, the compound was classed as inactive in assay [1], in assay [2], in assay [3], in assay [4], in [5] and in assay [6]. Besides, the result in assay [7], in assay [8], in assay [9] and in assay [10] was inactive.
Consider `FC(F)(F)C(F)(F)C(F)(F)C(F)(F)C(F)(F)C(F)(F)C(F)(F)C(F)(F)F`, for which the call in assay [1], in [2], in assay [3], in assay [4], in [5] and in assay [6] was inactive. Also, the compound was classed as inactive in assay [7], in assay [8], in assay [9] and in assay [10].
Consider `O=C(O)C(F)(F)C(F)(F)C(F)F`, for which the result in assay [1], in [2], in assay [3], in assay [4], in assay [5] and in assay [6] was inactive. Also, the result in assay [7], in assay [8], in assay [9] and in assay [10] was inactive.
On to `Nc1cc(Cl)c(N)c(Cl)c1`, for which the result in assay [1], in assay [2], in assay [3], in assay [4], in [5] and in assay [7] was inactive. The call in [8], in assay [9] and in assay [10] was inactive. The half-maximal activity concentration (AC50) in [6] was 7.29 µM (active).
On to `FC(F)(F)C(F)(F)C(F)(F)N(C(F)(F)C(F)(F)C(F)(F)F)C(F)(F)C(F)(F)C(F)(F)F`, for which the compound was called inactive in assay [1], in [2], in assay [3], in assay [4], in [5] and in [6]. The outcome in assay [7], in [8], in assay [9] and in assay [10] was inactive.
Consider `C=C(C)C(=O)OCC(F)(F)C(F)(F)C(F)(F)F`, for which the compound was classed as inactive in [1], in assay [2], in assay [3], in assay [4], in assay [5] and in assay [6]. For the same compound, the compound was classed as inactive in assay [7], in [8], in assay [9] and in [10]. The concentration at half-maximal activity (AC50) in assay [6] is 30.8 µM (active).
For `O=C(O)C(F)(OC(F)(F)C(F)(OC(F)(F)C(F)(F)C(F)(F)F)C(F)(F)F)C(F)(F)F` (stereo unspecified), the call in [1], in assay [2], in assay [3], in [4], in assay [5] and in assay [6] was inactive. The compound was classed as inactive in [7], in [8], in assay [9] and in assay [10].
As to `Cc1ccc(S(=O)(=O)NCl)cc1`, the compound was called inactive in assay [1], in [2], in assay [3], in [4], in assay [5] and in assay [6]. The compound was called inactive in assay [7], in [8], in [9] and in assay [10].
For the compound `CC(Cc1ccc(O)c(O)c1)C(C)Cc1ccc(O)c(O)c1` (stereo unspecified), the AC50 in assay [1] was 33.4 µM (active); in assay [4], 20.5 µM (active); in assay [6] it was 8.81 µM (active). Also, the result in assay [2], in [3], in assay [5], in [7], in [8] and in [9] was inactive. Besides, the compound was called inactive in assay [10].
`FC(F)(F)C(F)(F)C(F)(F)C(F)(F)C(F)(F)C(F)(F)CCS`: the compound was called inactive in [1], in assay [2], in [3], in assay [4], in assay [5] and in assay [7]. The result in assay [8], in [9] and in [10] was inactive. Besides, in [6], the AC50 is 26.4 µM (active).
On to `Cc1cccc(N(C)C)c1`, for which the call in assay [1], in assay [2], in assay [3], in [4], in assay [5] and in assay [6] was inactive. The call in assay [7], in assay [8], in [9] and in assay [10] was inactive.
`CCCCNc1ccccc1`: the call in assay [1], in [2], in [3], in assay [4], in assay [5] and in assay [6] was inactive. Also, the compound was called inactive in assay [7], in [8], in [9] and in assay [10].
For the compound `CC(=O)Nc1ccc(N=Nc2cc(C)ccc2O)cc1`, the compound was classed as inactive in assay [1], in assay [2], in assay [3], in assay [4], in assay [5] and in assay [6]. Moreover, the compound was classed as inactive in assay [7], in assay [8], in assay [9] and in assay [10].
`CCCCCCCCCCCCCCCC[N+](C)(C)Cc1ccccc1`: the outcome in [1], in assay [3], in [4], in [5], in assay [6] and in [7] was inactive. Moreover, the call in [8], in [9] and in [10] was inactive. Further, the AC50 in [2] is 47.1 µM (active).
Turning to `Nc1ccc(Oc2cccc(Oc3ccc(N)cc3)c2)cc1`, the AC50 is 33.4 µM (active) in [1]; 179 µM (active) in assay [2]; 26.2 µM (active) in assay [4]; 51.5 µM (active) in assay [5]; 112 µM (active) in assay [7]; 163 µM (active) in assay [9]. For the same compound, the AC50 in [10] was 135 µM (active). For the same compound, the compound was classed as inactive in assay [3], in assay [6] and in assay [8].
For the compound `CC(C)OC(=O)c1ccccc1C(=O)OC(C)C`, the compound was classed as inactive in assay [1], in [2], in assay [3], in [4], in assay [5] and in assay [7]. For the same compound, the outcome in [8], in [9] and in assay [10] was inactive. Further, in assay [6], the half-maximal activity concentration (AC50) was 27.7 µM (active).
For the compound `CCO[Si](CCC(F)(F)C(F)(F)C(F)(F)C(F)(F)C(F)(F)C(F)(F)F)(OCC)OCC`, the call in assay [1], in assay [2], in assay [3], in assay [4], in assay [5] and in assay [6] was inactive. Moreover, the compound was classed as inactive in assay [7], in assay [8], in assay [9] and in assay [10].
